# About 220 (0.16%) of roughly 140,000 compounds were called active. The sample holds actives, similar compounds and a random draw of the others, so the mix is not that of the screen. Unmarked numbers belong to inactive results. Rule as the data show it: active = inhibition above about 50%; inactive = the rest.
# Test system: YopH tyrosine phosphatase [Yersinia enterocolitica]
# Assay: inhibition of Yersinia YopH phosphatase – biochemical, fluorescence Ex485/Em525, primary screen (AID 898)
# Details: hits give high values, concentration not given here
row,SMILES,inhibition
1,Cc1ccc(CCCOC(=O)C[N+]2(C)CCCC2)cc1,-21.4%
2,O=C(Nc1nnc(SCc2ccccc2Cl)s1)c1cccc([N+](=O)[O-])c1,-19.7%
3,O=C(CN1C(=O)/C(=C\c2ccc(C(F)(F)F)cc2)Sc2ccccc21)NCc1ccco1,-14.7%
4,O=C(OCC1O[C@@H](OC(=O)c2cc(O)c(O)c(O)c2)[C@@H](OC(=O)c2cc(O)c(O)c(O)c2)[C@@H](OC(=O)c2cc(O)c(O)c(O)c2)[C@@H]1OC(=O)c1cc(O)c(O)c(O)c1)c1cc(O)c(O)c(O)c1 (some centres not stated),71.9% (active)
5,COc1ccc(CNC(=O)CCCn2nc(C)c([N+](=O)[O-])c2C)cc1,-22.1%
6,CCCNC(=O)OC[C@H]1O[C@H](CCO/N=C/[C@@H](NS(=O)(=O)c2ccc(C)cc2)[C@H](C)/C=C/CC(=O)OC)C=C[C@@H]1Oc1ccc(OC)cc1,-21.3%
7,CCCCC(CC(C)O)c1n[nH]c(=S)n1-c1ccccc1 (configuration not stated),-33.5%
8,COCCCN(C(=S)Nc1c(C)cc(C)cc1C)C(C)c1ccncc1 (configuration not stated),-22.6%
9,CCS(=O)(=O)Nc1cccc(-c2cc(-c3ccccc3)c3cc(C)ccc3n2)c1,-8.31%
10,O=C(c1cccs1)n1nc(NCc2ccccc2)nc1NCc1ccccc1,-28.9%
11,CCOc1ncccc1C(=O)N(CC)CC(=O)Nc1ccc(NC(C)=O)cc1,-14.7%
12,O=[N+]([O-])c1ccc(N/N=C2/CCCCC2c2ccccn2)c([N+](=O)[O-])c1 (configuration not stated),-15.4%
13,COc1cc(/C=N/NC(=O)c2ccccc2)ccc1OS(=O)(=O)c1ccccc1,-12.8%
14,O=C(/C=C/NCc1ccc(F)cc1)c1ccccc1,-30.4%
15,CC1(c2cccc([N+](=O)[O-])c2)CC(C)(C)N(C(=O)c2ccccc2)c2ccccc21 (configuration not stated),-13.3%
16,CCOC(=O)/C=C/C(=O)OCC(=O)NC(c1ccccc1)c1ccccc1,-29%
17,COc1ccc(C/C(C)=N/NC(=O)c2cc(C)oc2C)cc1,-13.9%
18,O=[N+]([O-])c1ccc(N2CCNCC2)cc1NCc1cccnc1,-24.3%
19,Cc1cccc(N2C(=O)SC(SC(=Nc3ccccc3)Nc3ccccc3)C2=O)c1 (configuration not stated),-18.8%
20,CC(=O)c1ccc(N2CCN(C(=O)c3ccc4nc[nH]c4c3)CC2)cc1,-23.5%
21,Cc1ccc(C(=O)Oc2coc(CSc3nnc(NC(=O)c4cccs4)s3)cc2=O)cc1C,0.04%
22,COc1cccc2c1CCC(NC(C)=O)C2=O (configuration not stated),-4.91%

row,SMILES,inhibition
1,CC/C(=N\NC(=O)c1ccccc1Cl)c1ccc(Br)s1,-30%
2,CC(=O)c1ccc(NC(=S)NC(=O)CC(C)C)cc1,-2.98%
3,O=C(COC(=O)c1cc2c(s1)CCCC2)NCc1ccccc1Cl,-45.2%
4,CCOC(=O)c1cccnc1NC(=O)c1ccncc1,-10.3%
5,CC(C)(C)C(=O)N1CCC[C@@]1(CO)C(=O)O,-12.8%
6,COc1ccc2c(c1)CC[C@@H]1[C@@H]2CC[C@]2(C)C(=O)CC[C@@H]12,-40.8%
7,COC(=O)c1ccccc1NS(=O)(=O)c1ccc2[nH]c(=O)[nH]c2c1,-13.2%
8,COCCCNC(=O)Cn1cc(/C=C(\C#N)C(=O)N2CCN(c3ccccc3)CC2)c2ccccc21,-25.6%
9,CCCc1nc(SCC(=O)Nc2ccc(S(=O)(=O)N(C)C)cc2)c2ccccc2n1,-25.4%
10,Cc1ccc(S(=O)(=O)N(CC(=O)Nc2cccc([N+](=O)[O-])c2)Cc2ccc(Cl)cc2)cc1,-31.4%
11,Cc1scc(C(=O)NNC(=S)NCC(C)C)c1C,-19.1%
12,O=C1NC(c2ccc(-c3ccccc3[N+](=O)[O-])o2)C(C(=O)c2ccc(Cl)cc2)C(O)(C(F)(F)F)N1 (configuration not stated),-11.1%
13,COCCNC(=O)c1ccccc1NS(=O)(=O)c1ccc(C)c([N+](=O)[O-])c1,-4.7%
14,CC(C)OCCCNC(=O)c1cc(Sc2ccc(F)cc2)nc2ccccc12,-10.5%
15,O=C(NC(CC(=O)N1CCN(c2ccccc2)CC1)c1ccccc1)c1ccccc1Cl (configuration not stated),-12%
16,Cc1ccc(N(C(=O)c2ccc(CN3CCOCC3)o2)C(C(=O)NCCC(C)C)c2cccs2)c(C)c1 (configuration not stated),-6.18%
17,CCCCOC(=O)c1ccc(NC(c2ccc(C)cc2)P(=O)(OC)OC)cc1 (configuration not stated),-6.33%
18,Cc1ccc(O)c(-c2cc(C(=O)Nc3c(C)n(C)n(-c4ccccc4)c3=O)[nH]n2)c1,-27%
19,CC(C)CNC(=O)COC(=O)c1ccccc1OCC(=O)Nc1ccc(Br)cc1,-23.1%
20,C/C(=N\NC(=O)CSc1nc2ccccc2c(=O)n1-c1ccccc1C)c1cccs1,-17%
21,CN(C)c1ccnc2sc(C(=O)c3ccccc3)c(N)c12,9.26%
22,CCCCN=C1C([N+](=O)[O-])=CC=C2C1=NC1(CCCCC1)N2O,-23.5%

row,SMILES,inhibition
1,CC(C)(C)c1ccc(NC(=O)COC(=O)CCc2nc3ccccc3c(=O)[nH]2)cc1,-15.2%
2,C/C(=N\NC(=O)CCn1nc(C)cc1C)C(C)(C)C,-8.98%
3,CN1CCN(c2ccc(S(=O)(=O)N3CCCCC3)cc2NC(=O)Cc2ccccc2F)CC1,-23.6%
4,COC(=O)c1nc2ccccc2s1,-16.5%
5,CCCCOc1ccc(NC(=O)[C@@H]2CCCN2C(=O)C2CCN(S(=O)(=O)c3ccc(C)cc3)CC2)cc1,-8.82%
6,COC(=O)/C=C\C(=O)Nc1cccc([N+](=O)[O-])c1,-15.7%
7,Cc1ccc(C)c(NC(=O)C(OC(=O)c2ccc(C)s2)c2ccccc2)c1 (configuration not stated),-11.6%
8,NC1=NC(=O)S/C1=C\c1ccc(O)cc1,-36.5%
9,N#Cc1c(-c2ccc(F)cc2)cc(C2CC2)nc1SCC(=O)c1cccs1,-21.7%
10,O=C(/C(=C/c1cccc(Cl)c1)c1nc2ccccc2[nH]1)c1ccccc1,-25%
11,O=C(COC(=O)Cc1ccc(Br)cc1)Nc1c(F)c(F)c(F)c(F)c1F,-9.87%
12,CC(=O)c1c(O)cc2n(c1=O)-c1ccc(Cl)cc1C2(C)C,-21.9%
13,Cc1cc(N2CCOCC2)nc(-c2ccc(Br)cc2)n1,5.67%
14,CSc1c(SCc2ccccc2)cnn(Cc2ccccc2)c1=O,-31.9%
15,COc1ccc(C(CC(=O)c2ccccc2)S(=O)(=O)c2ccccc2)cc1 (configuration not stated),-12.2%
16,CC(=O)Nc1cccc(/C(C)=N/NC(=O)c2c(-c3ccccc3Cl)noc2C)c1,-32.1%
17,COc1ccc2oc(-c3cccc(NC(=O)CSc4ccc(Cl)cc4)c3)nc2c1,-28.2%
18,O=C(OCc1ccc(Br)cc1)c1cccc(-c2nnc(-c3ccccc3)o2)c1,-11.6%
19,COc1ccccc1N1N=C(c2cccs2)CC1c1ccccc1 (configuration not stated),-12.8%
20,CCCCNC(=O)CCn1c(=O)c2ccccc2n(Cc2cc(C)ccc2C)c1=O,-41.6%
21,CCOc1cccc2c1OC1(CCCCC1)N1N=C(c3cccnc3)CC21 (configuration not stated),-19.2%
22,O=C(CN1CCN(c2ccccn2)CC1)N1CCc2ccccc21,-10%

row,SMILES,inhibition
1,Nc1nnc(SCC(=O)OCc2ccc(Cl)c(Cl)c2)s1,-17.1%
2,CC(C)(C)C(=O)NC(NC(=S)Nc1ccc(S(N)(=O)=O)cc1)C(Cl)(Cl)Cl (configuration not stated),-18.5%
3,Cc1ccc(C(=O)COC(=O)CCCC(=O)NC2CCCCC2)cc1[N+](=O)[O-],-26.3%
4,Cc1ccc(-c2csc(NNC(=O)c3ccccc3)n2)cc1,-36.8%
5,O=C(CSc1nnc(SCc2ccc(Cl)cc2)s1)N/N=C/c1ccccc1Cl,-26.2%
6,CC1CCN(C2=NC(=O)/C(=C/c3cn[nH]c3-c3ccccc3)S2)CC1,-21.6%
7,COC1=CCC2([N+](=O)[O-])CN(CC(=O)O)CC1([N+](=O)[O-])C2 (configuration not stated),-24.9%
8,CCN(CC(=O)NC1CCS(=O)(=O)C1)S(=O)(=O)c1ccccc1 (configuration not stated),-27.4%
9,CCn1c(C(C)NC(=O)c2ccc(C)cc2)n[nH]c1=S (configuration not stated),-41.3%
10,COc1ccc(/C=C/C(=O)NC(=S)NN2CCCCC2c2cccnc2)cc1 (configuration not stated),-20.6%
11,CC1(c2ccccc2)CC(C)(C)N(C(=O)c2cc([N+](=O)[O-])cc([N+](=O)[O-])c2)c2ccccc21 (configuration not stated),-29.6%
12,CCOc1ccc(Br)cc1S(=O)(=O)Nc1cccc(S(=O)(=O)N(CC)CC)c1,-29.5%
13,CCCCN(C)c1ccc([N+](=O)[O-])cc1,-11%
14,CC1=CC(=C(C#N)c2nc3ccccc3s2)C=C(C)N1c1ccc(F)cc1F,79.4% (active)
15,CN(C)c1ccc(/C=N/N(Cc2ccccc2)c2ccccc2)cc1,-23.4%
16,Cc1ccc(C(=O)N(CN2CCCC2=O)c2ccc(F)cc2)cc1,-41.7%
17,CC(C)Nc1nnc(SCC(=O)c2c[nH]c3ccccc23)s1,-37.7%
18,COc1ccc(Br)cc1CN(C)CC(=O)Nc1cc(Cl)cc(Cl)c1,-5.01%
19,Cc1nc2ccccc2n1CC(=O)N/N=C/c1cccs1,-17.2%
20,CCOC(=O)c1csc(NC(=O)Nc2cccc(OC)c2)n1,-29.1%
21,Cc1cccc(OCCNC(=S)NC(=O)c2cccnc2)c1,-28.5%

# — PubChem BioAssay AID898 (University of Pittsburgh Molecular Library Screening Center, 2007)
